# The list is not random: actives were taken first. Their share in the collection is about 17%.
# HepG2 viability: qHTS for Inhibitors of TGF-b: Cytotox Counterscreen; 410,000 tested, 0.76% active; Potency, µM (doses to about 46.1 µM), inactives show top-dose activity change, negative = cytotoxicity, most hits filed as cytotoxic; HepG2 CAGA-GFP viability, ATP luminescence, 18 h
#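 HepG2 CAGA-GFP cells (1000/well, DMEM with 1% FBS) received compound, then TGF-beta at 500 pg/mL final, and were incubated 18 hours at 37 degrees C. Viability was read by CellTiter-Glo luminescence. Media-only wells were set as complete cell-killing and DMSO as no toxicity.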
# TDP1 cell CPT: qHTS for Inhibitors of human tyrosyl-DNA phosphodiesterase 1 (TDP1): qHTS in cells in presence of CPT; 420,000 tested, 12% active; Potency, µM (titrated, usually from 46.2 µM), for inactives: top-dose activity change, negative = growth inhibition, usual class: inhibitors; chicken DT40 Tdp1-/-;hTDP1 cells + 20 nM CPT, ATP luminescence, 48 h; AID 686979, 2013; note: % is set by controls: 0 for no effect and ±100 for the full control effect; nearly all actives have a fitted effect of over 55% in size
#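 Chicken DT40 Tdp1-/- cells stably complemented with human TDP1 were seeded at 400 cells/well in medium containing 20 nM camptothecin, exposed to pin-transferred compounds, and grown at 37 °C for at least 48 hr. Viability was read as ATP luminescence.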
# TGFb inhibitor: qHTS for Inhibitors of TGF-b; HepG2 CAGA-GFP TGF-b/SMAD3 reporter, GFP fluorescence, 18 h; TGF-beta stimulated, 500 pg/mL final; Potency, µM (highest dose often 46.1 µM), inactives show at the highest dose activity, negative = inhibition, most hits filed as inhibitors; 410,000 tested, 1.2% active; AID 588855, 2011; note: % is set by controls: 0 for no effect and ±100 for the full control effect; nearly all actives have a fitted effect of over 65% in size
#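 HEPG2 CAGA-GFP, 1000 cells/well; 2 h settle, 37 C; cpd via pin tool; TGF-b 500 pg/mL final; 18 h, 37 C; GFP imaging ex488/em500-530; %Activity normalised to -TGF-b and +DMSO controls; CRC fit, curve class.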
# DT40 TDP1 no CPT: qHTS for Inhibitors of human tyrosyl-DNA phosphodiesterase 1 (TDP1): qHTS in cells in absence of CPT | DT40 Tdp1-/- hTDP1 cells, no CPT, ATP luminescence, 48 h | Potency, µM (top dose mostly 46.2 µM), inactives show top-dose activity change, negative = growth inhibition, hits mostly inhibitors | 420,000 tested, 15% active | AID 686978, 2013; note: % is set by controls: 0 for no effect and ±100 for the full control effect; nearly all actives have a fitted effect of over 55% in size
#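 Growth kinetics read by CellTiter-Glo luminescence after ≥48 hr at 37 °C. Cells: DT40 Tdp1-/- stably carrying human TDP1, 400 per well, compound exposure in the absence of CPT (DMSO vehicle).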
# HT1080 IDH1KD tx: qHTS for induction of synthetic lethality in tumor cells producing 2HG: qHTS for the HT-1080-IDH1KD cell line. HT-1080 IDH1 knockdown viability, ATP luminescence, 48 h. Potency, µM (top dose mostly 46.1 µM), inactives show at the highest dose activity, negative = toxicity, hits mostly cytotoxic. 360,000 tested, 2% active. AID 686971, 2013;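 note: 0% = DMSO wells and -100% = cell-free medium wells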
#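 HT-1080-IDH1KD cells (IDH1 knocked down), 750/well in RPMI with 5% FBS, treated with compound 48 h at 37 degrees C. Viability by CellTiter-Glo luminescence, normalised to DMSO and no-cell wells; concentration-response curves classed.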
# HT1080-NT tox: qHTS for induction of synthetic lethality in tumor cells producing 2HG: qHTS for the HT-1080-NT fibrosarcoma cell line. 360,000 tested, 1.6% active. HT-1080-NT fibrosarcoma viability, CellTiter-Glo ATP luminescence, 48 h. Potency, µM (titrated, usually from 46.1 µM), for the others: top-dose activity, negative = less viability, actives largely listed as cytotoxic;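 note: NT is the 2HG producing partner of a matched IDH1 knockdown line; 0% = DMSO-treated cells and -100% = media-only wells without cells; nearly all actives have a fitted effect of over 55% in size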
#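 HT-1080-NT fibrosarcoma cells (2HG-overproducing), 750 cells/well in RPMI with 5% FBS, dosed after 2 h and incubated 48 h at 37C. CellTiter-Glo luminescence normalized to DMSO and no-cell wells; concentration-response curves fitted and classed.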
# The depositor's hits bear a star; ? = inconclusive; · = no result given. Calls come from the whole dose curve; as a rule, active = well fitted curve in the direction sought with a large enough effect; inconclusive = small, poorly fitted or top-dose-only effect, or another doubt; inactive = no such curve, though single readings can be large; an effect the other way counts as inactive or inconclusive. Potency is the fitted concentration of half-maximal effect.
SMILES,HepG2 viability,TDP1 cell CPT,TGFb inhibitor,DT40 TDP1 no CPT,HT1080 IDH1KD tx,HT1080-NT tox
O=C(c1ccc2c(c1)OCCO2)N(Cc1cccnc1)c1nc2c(F)cccc2s1,-24%,21µM*,?,?,·,·
Cc1ccc(C)c(N2CCN(C(=O)CCC(=O)N3CCOc4ccc(Cl)cc43)CC2)c1,-43%,15µM*,?,26µM*,?,?
COCCn1c(Cc2ccccc2)nnc1SCc1nc2ccccc2c(=O)[nH]1,13%,?,26%,16µM*,-1%,1%
COC(=O)c1ccc(Cl)cc1NC(=O)N(Cc1ccc(OC)cc1)C1CCN(C(C)=O)CC1,-42%,?,-11%,7.3µM*,·,·
Cc1cccc(NS(=O)(=O)c2ccc(C(=O)N3CCCCCC3)cc2)c1C,0%,?,-18%,23µM*,-12%,-12%
CC(C)NC(=O)c1ccc(COc2ccc(C(C)(C)C)cc2)o1,-14%,?,-6%,13µM*,-23%,?
O=S(=O)(Cc1ccc(Cl)cc1)c1ccccc1-c1nnc(-c2ccc(Cl)cc2)o1,8%,?,8%,?,-10%,-8%
O=C(NCCSCc1ccccc1Cl)C1CCN(S(=O)(=O)Cc2ccccc2)CC1,-17%,5%,-15%,?,·,·
COc1ccc(OC)c(-c2cc(C(=O)N/N=C(\C)c3cccnc3)c3ccccc3n2)c1,5%,15µM*,132%,?,-11%,-19%
CC(=O)N1CCC2(CCN(Cc3ccncc3)CC2)CC1,·,17%,·,-4%,·,·
COC(=O)c1cc2sccc2n1Cc1nc(-c2cccc(Br)c2)oc1C,-11%,-16%,1%,-13%,·,·
O=C(c1cnsn1)N1CCC(CO)(Cc2ccc(Cl)cc2)CC1,7%,4%,-4%,?,2%,3%
O=C(Nc1cc(S(=O)(=O)N2CCOCC2)ccc1N1CCCC1)c1ccccc1F,3%,2%,3%,2%,13%,7%
Cc1ccc(CNC(=O)CNS(=O)(=O)c2cccs2)cc1,-4%,-3%,0%,-12%,·,·
COc1cccc(C2Nc3ccc4ccccc4c3C3=C2C(=O)CC(C)(C)C3)c1OCC(=O)O (stereo unspecified),2%,?,7%,?,-11%,-13%
CCN(CC)S(=O)(=O)c1ccc(C(=O)OCC(=O)NCc2ccco2)cc1,-25%,?,-27%,-27%,-22%,-16%
COc1ccc(CCCNC(=O)C2Cc3c(-c4ccc5c(c4)OCO5)ccnc3O2)cc1 (stereo unspecified),-37%,?,-5%,?,5.8µM*,9.2µM*
O=C(O)c1cccc(NS(=O)(=O)/C=C/c2ccccc2)c1,1%,-7%,-4%,-11%,0%,-3%
COc1ccc(-c2noc(CCC(=O)NCc3cccnc3)n2)cc1,0%,?,1%,-28%,0%,5%
Cc1ccc(C)n1-c1cccc(C(=O)Nc2ccccc2)c1,-5%,?,-7%,15µM*,-2%,-9%
COc1ccc(/C=C/c2nc3ccccc3n2C)cc1,-13%,9.2µM*,-4%,8.2µM*,4.6µM*,5.2µM*
Cc1cc(C(=O)Nc2ccc(Nc3ccccc3)cc2)ccc1[N+](=O)[O-],1%,3.3µM*,28%,4.6µM*,?,-25%
CC(=O)c1cccc(NC(=O)Nc2ccc3c(c2)N(C)C(=O)CS3)c1,-46%,16µM*,-21%,16µM*,?,?
CN(C)c1ncc2nc(CCc3ccccc3)c(=O)n(CCc3ccccc3)c2n1,·,-5%,·,6%,·,·
COc1ccc(/C=C/C(=O)NC(=S)NNC(=O)c2cc(OC)c(OC)c(OC)c2)cc1,-19%,?,?,9.2µM*,?,-17%
SMILES,HepG2 viability,TDP1 cell CPT,TGFb inhibitor,DT40 TDP1 no CPT,HT1080 IDH1KD tx,HT1080-NT tox
COc1ccc(-c2nc(CN3CCN(Cc4ccccc4)CC3)c(C)o2)cc1,-18%,5%,?,-13%,-7%,-9%
O=C(NC(=O)c1cc([N+](=O)[O-])ccc1Cl)C1=C(N2CCCC2)COC1=O,-10%,?,-2%,-18%,-2%,7%
CC1(C)CC[C@]2(C(=O)O)CC[C@@]3(C)C(=CCC4[C@@]5(C)CCC(O)C(C)(C)C5CC[C@@]43C)C2C1 (stereo partly specified),·,4%,·,-1%,·,·
CCOC(=O)Cn1c(S(=O)(=O)Cc2ccccc2Cl)nc(-c2ccccc2)c1-c1ccccc1,-8%,16µM*,13%,15µM*,?,?
COc1cc(OC)cc(-c2nnc(NC(=O)CCS(=O)(=O)c3ccc(C)cc3)o2)c1,-14%,?,?,?,-14%,-20%
CCCNC(=O)c1ccccc1NC(=O)COc1cccc2c1OC(C)(C)C2,23%,?,-5%,18µM*,-13%,-5%
Cc1ccc(S(=O)(=O)N(C)C[C@@H]2Oc3ccc(NC(=O)CCC(F)(F)F)cc3CC(=O)N([C@@H](C)CO)C[C@@H]2C)cc1,-1%,4.1µM*,?,5.8µM*,4.6µM*,2.1µM*
Cc1ccc2c(c1)cc(CN(Cc1ccc3c(c1)OCO3)C(=O)c1ccccc1)c1nnnn12,-2%,?,-2%,21µM*,15%,17%
CC[C@H](C)C(=O)O[C@H]1CCC=C2C=C[C@H](C)[C@H](CC[C@@H]3C[C@H](O)CC(=O)O3)[C@H]21,·,19µM*,·,13µM*,·,·
O=C(C[C@@H]1C/C=C\C[C@H](Cc2ccc(F)cc2)C(=O)OCCNC1=O)NCCO,-13%,2%,-5%,-4%,24%,16%
CCOC(=O)N1CCC(NC(=O)c2cc3c(-c4ccccc4F)nn(C)c3s2)CC1,-16%,13µM*,-13%,8.2µM*,10%,-5%
Cc1ccc(CNC(=O)CCCn2nc(C)c3c(C)n(-c4ccccc4)nc3c2=O)cc1,-13%,?,?,?,6%,6%
COc1ccc(-n2nc([N+](=O)[O-])c(=NCCc3cccc(C)c3)n2O)cc1,-4%,?,-4%,?,-3%,-7%
Oc1ccc(C[C@@H]2CNCCN2CCC23CC4CC(CC(C4)C2)C3)cc1,-108%,16µM*,?,13µM*,23µM*,?
O=C(Nc1ccccc1)C1=C[C@H](c2coc3ccccc3c2=O)C[C@H](OCCCCO)O1,4%,?,-52%,?,-16%,-2%
